# Results filed as inconclusive are left out. Entries that show only a call come without a potency. A structure can be active in one record and inactive in another. Calls of active or inactive are those of the source. Unless noted, calls come from the whole dose curve; as a rule, active = well fitted curve in the direction sought with a large enough effect in the repeat runs; inconclusive = weak or mixed curves; inactive = no such curve, though single readings can be large; an effect the other way counts as inactive or inconclusive.
# Legend:
# [1] = qHTS assay to identify small molecule antagonists of the glucocorticoid receptor (GR) signaling pathway - cell viability counter screen (AID 720693); note: nearly all actives have a fitted effect of over 55% in size; note: potency is the fitted concentration of half-maximal effect
# [2] = qHTS assay for identifying genotoxic compounds that show differential cytotoxicity against isogenic chicken DT40 cell lines with known DNA damage response pathways - wild type cell line (AID 743012); note: nearly all actives have a fitted effect of over 60% in size; note: potency is the fitted concentration of half-maximal effect
# How it was run: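 Quantitative HTS on parental DT40 cells: 40 h compound treatment at 37 C/5% CO2, with viability then determined by CellTiter-Glo luminescence. Values serve as the DNA repair-proficient reference for differential cytotoxicity.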
# [3] = qHTS assay to identify small molecule antagonists of the androgen receptor (AR) signaling pathway using the MDA cell line - cell viability counter screen (AID 743041; note: nearly all actives have a fitted effect of over 45% in size)
# How it was run: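 Same-well cytotoxicity was assessed by CellTiter-Fluor in MDA-kb2 AR-luc cells after 16 h of compound treatment under R1881 agonism.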
# [4] = qHTS assay to identify small molecule antagonists of the thyroid receptor (TR) signaling pathway - cell viability counter screen (AID 743064); note: nearly all actives have a fitted effect of over 50% in size; note: potency is the fitted concentration of half-maximal effect
# How it was run: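 In rat pituitary GH3.TRE-Luc reporter cells co-exposed to compound and 1 nM T3 for 23.5 h, cytotoxicity was assessed with CellTiter-Fluor in the same wells, read by fluorescence.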
# [5] = qHTS assay to identify small molecule antagonists of the thyroid receptor (TR) signaling pathway (AID 743065); note: nearly all actives have a fitted effect of over 55% in size; note: potency is the fitted concentration of half-maximal effect
# How it was run: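 GH3.TRE-Luc rat pituitary cells (two TREs driving luciferase) were dosed with compound, then stimulated with 1 nM T3 (final) for 23.5 h at 37 C. ONE-Glo luminescence was the read-out, with CellTiter-Fluor fluorescence as the cytotoxicity counter-screen.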
# [6] = test system: thyroid hormone receptor (rat, GH3 cells); assay: qHTS assay to identify small molecule agonists of the thyroid receptor (TR) signaling pathway (AID 743066; calls by dose curve)
# [7] = target: Estrogen receptor (Homo sapiens) (UniProt P03372); assay: qHTS assay to identify small molecule antagonists of the estrogen receptor alpha (ER-alpha) signaling pathway (AID 743069; active = well fitted curve in the direction sought with a large enough effect in the signal ratio in the repeat runs, not every such curve was filed as active; the % refers to the signal ratio)
# Estrogen receptor (Homo sapiens), sequence (P03372 whole entry, looked up): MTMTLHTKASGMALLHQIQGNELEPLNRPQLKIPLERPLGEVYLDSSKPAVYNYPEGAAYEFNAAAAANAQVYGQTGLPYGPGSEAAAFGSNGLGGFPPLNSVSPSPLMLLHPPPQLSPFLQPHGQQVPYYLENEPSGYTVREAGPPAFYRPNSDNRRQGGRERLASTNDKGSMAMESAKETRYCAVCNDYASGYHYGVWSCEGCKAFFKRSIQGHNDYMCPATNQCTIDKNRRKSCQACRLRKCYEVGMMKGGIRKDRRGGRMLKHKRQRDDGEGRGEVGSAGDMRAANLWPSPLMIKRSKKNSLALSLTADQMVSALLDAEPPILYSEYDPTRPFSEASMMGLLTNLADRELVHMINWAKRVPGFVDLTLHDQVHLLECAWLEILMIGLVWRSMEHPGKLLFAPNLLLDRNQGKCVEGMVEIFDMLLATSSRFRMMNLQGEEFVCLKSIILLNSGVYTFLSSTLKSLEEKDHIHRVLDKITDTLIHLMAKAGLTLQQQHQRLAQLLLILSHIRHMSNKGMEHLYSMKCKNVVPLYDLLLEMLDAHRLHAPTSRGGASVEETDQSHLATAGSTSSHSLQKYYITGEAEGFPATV
# How it was run: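 Reporter cells (ER-alpha-bla, HEK293 background) are conditioned overnight in stripped-serum medium (2% charcoal-stripped FBS). Compound and 17beta-estradiol exposure runs 18 hr at 37C, 5% CO2.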
# [8] = qHTS assay to identify small molecule antagonists of the estrogen receptor alpha (ER-alpha) signaling pathway - cell viability counter screen (AID 743074; calls by dose curve;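 note: HEK293 cells carrying ER-alpha-UAS-bla reporter stimulated with 17beta-estradiol; nearly all actives have a fitted effect of over 45% in size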)
# [9] = target: Estrogen receptor (Homo sapiens) (UniProt P03372); assay: qHTS assay to identify small molecule agonists of the estrogen receptor alpha (ER-alpha) signaling pathway (AID 743075; calls by dose curve;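 note: HEK293 GripTite cells with ER-alpha and UAS-driven beta-lactamase reporter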)
# [10] = target: Estrogen receptor (Homo sapiens) (UniProt P03372); assay: qHTS assay to identify small molecule agonists of the estrogen receptor alpha (ER-alpha) signaling pathway using the BG1 cell line (AID 743079); note: nearly all actives have a fitted effect of over 20% in size; note: potency is the fitted concentration of half-maximal effect
# [11] = qHTS assay to identify small molecule antagonists of the estrogen receptor alpha (ER-alpha) signaling pathway using the BG1 cell line (AID 743080; calls by dose curve;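 note: BG1 cells stimulated with 17beta-estradiol alongside compound; series mostly up to about 70 µM; nearly all actives have a fitted effect of over 25% in size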)
# How it was run: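 BG1-Luc-4E2 cells (endogenous full-length ER-alpha, 4xERE luciferase) hormone-starved 5 days in charcoal-stripped FBS, plated 4,000/well for 24 h, then compound plus 17beta-estradiol for 21.5 h at 37 C; ONE-Glo luminescence read.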
# [12] = qHTS assay to identify small molecule antagonists of the estrogen receptor alpha (ER-alpha) signaling pathway using the BG1 cell line - cell viability counter screen (AID 743081);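 note: compound given together with 17beta-estradiol as the ER stimulus; series mostly up to about 70 µM; nearly all actives have a fitted effect of over 45% in size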
# [13] = target: Aromatase (Homo sapiens) (UniProt P11511); assay: qHTS assay to identify aromatase inhibitors (AID 743083); note: nearly all actives have a fitted effect of over 55% in size; note: potency is the fitted concentration of half-maximal effect
# Aromatase (Homo sapiens), sequence (P11511 whole entry, looked up): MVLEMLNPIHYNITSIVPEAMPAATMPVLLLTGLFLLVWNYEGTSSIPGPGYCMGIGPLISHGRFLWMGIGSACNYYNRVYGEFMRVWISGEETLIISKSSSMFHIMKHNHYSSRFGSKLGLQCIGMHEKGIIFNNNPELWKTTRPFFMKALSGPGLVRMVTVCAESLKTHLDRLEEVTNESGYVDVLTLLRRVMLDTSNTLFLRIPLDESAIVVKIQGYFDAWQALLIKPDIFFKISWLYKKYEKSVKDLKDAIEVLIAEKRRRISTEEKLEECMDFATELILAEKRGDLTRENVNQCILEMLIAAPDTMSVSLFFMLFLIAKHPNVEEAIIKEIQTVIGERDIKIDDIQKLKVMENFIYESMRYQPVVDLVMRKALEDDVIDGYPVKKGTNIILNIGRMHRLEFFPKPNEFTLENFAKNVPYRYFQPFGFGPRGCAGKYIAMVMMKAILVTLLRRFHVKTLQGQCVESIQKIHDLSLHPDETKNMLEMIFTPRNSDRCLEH
# [14] = qHTS assay for identifying genotoxic compounds that show differential cytotoxicity against isogenic chicken DT40 cell lines with known DNA damage response pathways - Rad54/Ku70 mutant cell line (AID 743015); note: nearly all actives have a fitted effect of over 60% in size; note: potency is the fitted concentration of half-maximal effect
# [15] = qHTS assay to identify small molecule antagonists of the androgen receptor (AR) signaling pathway - cell viability counter screen (AID 743033; note: nearly all actives have a fitted effect of over 45% in size; note: potency is the fitted concentration of half-maximal effect)
# [16] = target: Androgen receptor (Homo sapiens) (UniProt P10275); assay: qHTS assay to identify small molecule antagonists of the androgen receptor (AR) signaling pathway (AID 743035; active = well fitted inhibition curve with a large enough effect in the signal ratio in the repeat runs, not every such curve was filed as active; the % refers to the signal ratio)
# Androgen receptor (Homo sapiens), sequence (P10275 whole entry, looked up): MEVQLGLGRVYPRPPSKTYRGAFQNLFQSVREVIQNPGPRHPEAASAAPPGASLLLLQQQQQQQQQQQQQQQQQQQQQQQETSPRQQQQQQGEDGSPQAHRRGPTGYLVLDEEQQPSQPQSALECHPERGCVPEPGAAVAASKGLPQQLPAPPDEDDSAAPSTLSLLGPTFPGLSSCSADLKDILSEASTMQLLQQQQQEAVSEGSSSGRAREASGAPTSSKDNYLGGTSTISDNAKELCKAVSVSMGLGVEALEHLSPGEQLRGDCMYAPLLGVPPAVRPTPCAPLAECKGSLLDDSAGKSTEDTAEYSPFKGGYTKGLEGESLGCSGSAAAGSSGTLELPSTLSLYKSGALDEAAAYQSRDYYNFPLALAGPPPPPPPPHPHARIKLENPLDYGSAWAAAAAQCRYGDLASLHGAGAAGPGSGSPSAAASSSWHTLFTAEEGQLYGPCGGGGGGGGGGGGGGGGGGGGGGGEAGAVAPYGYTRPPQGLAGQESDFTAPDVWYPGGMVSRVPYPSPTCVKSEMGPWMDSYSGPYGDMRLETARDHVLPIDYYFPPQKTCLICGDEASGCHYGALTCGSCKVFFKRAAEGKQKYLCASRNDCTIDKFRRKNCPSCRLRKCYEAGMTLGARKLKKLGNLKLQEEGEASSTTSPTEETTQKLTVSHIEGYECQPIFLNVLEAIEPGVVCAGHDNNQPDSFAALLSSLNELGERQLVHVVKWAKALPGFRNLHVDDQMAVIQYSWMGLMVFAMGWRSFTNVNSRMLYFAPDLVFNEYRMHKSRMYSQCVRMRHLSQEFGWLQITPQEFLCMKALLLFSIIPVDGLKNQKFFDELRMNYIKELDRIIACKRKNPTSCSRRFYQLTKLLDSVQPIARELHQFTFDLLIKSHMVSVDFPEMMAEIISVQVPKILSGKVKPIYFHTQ
# How it was run: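 Cell line: GeneBLAzer AR-UAS-bla GripTite (HEK293). Stimulus: R1881 added after compound. Exposure: 16 h, 37C, 5% CO2. Readout: LiveBLAzer B/G FRET fluorescence after 2 h at room temperature.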
# [17] = target: Androgen receptor (Homo sapiens) (UniProt P10275); assay: qHTS assay to identify small molecule agonists of the androgen receptor (AR) signaling pathway (AID 743036; active = well fitted activation curve with a large enough effect in the signal ratio in the repeat runs, with a control signal flat, not every such curve was filed as active; the % refers to the signal ratio)
# How it was run: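 Cell-based FRET reporter assay: HEK293 line with a UAS-beta-lactamase construct, compounds added in DMSO, 16 h exposure at 37C, then 2 h substrate step at room temperature and fluorescence intensity read.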
# [18] = target: Androgen receptor (Homo sapiens) (UniProt P10275); assay: qHTS assay to identify small molecule antagonists of the androgen receptor (AR) signaling pathway using the MDA cell line (AID 743042; note: nearly all actives have a fitted effect of over 55% in size)
# How it was run: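 MDA-kb2 breast carcinoma cells carrying MMTV-luciferase (AR/GR responsive) were co-treated with compounds and the agonist R1881 for 16 h at 37C. Inhibition read as ONE-Glo luminescence; CellTiter-Fluor fluorescence measured in parallel for cytotoxicity.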
# [19] = qHTS assay for identifying genotoxic compounds that show differential cytotoxicity against isogenic chicken DT40 cell lines with known DNA damage response pathways - Rev3 mutant cell line (AID 743014); note: nearly all actives have a fitted effect of over 55% in size
SMILES,Potency [1],Potency [2],Potency [3],Potency [4],Potency [5],Potency [6],Potency [7],Potency [8],Potency [9],Potency [10],Potency [11],Potency [12],Potency [13],Potency [14],Potency [15],Potency [16],Potency [17],Potency [18],Potency [19]
CCSCC,inactive,inactive,inactive,inactive,inactive,inactive,inactive,inactive,inactive,inactive,inactive,inactive,inactive,–,–,–,–,–,–
O=C1CCC/C=C\CCCCCCCCCC1,inactive,inactive,inactive,–,–,inactive,–,inactive,–,–,–,inactive,30.6 µM (active),–,–,–,–,–,–
CN1CCN(CCCN2c3ccccc3Sc3ccc(Cl)cc32)CC1,23.9 µM (active),5.96 µM (active),–,6.68 µM (active),6.68 µM (active),–,–,–,inactive,–,inactive,–,–,8.41 µM (active),23.9 µM (active),–,–,–,–
O=C(O)[C@H]1CN(C/C=C/P(=O)(O)O)CCN1,inactive,inactive,inactive,–,–,inactive,–,inactive,–,–,–,inactive,inactive,inactive,inactive,–,–,–,–
CC[C@H]1OC(=O)C[C@@H](O)[C@H](C)[C@@H](O[C@@H]2O[C@H](C)[C@@H](O)[C@H](N(C)C)[C@H]2O)[C@@H](CCN2C[C@H](C)C[C@H](C)C2)C[C@@H](C)C(=O)/C=C/C(C)=C/[C@@H]1CO[C@@H]1O[C@H](C)[C@@H](O)[C@@H](OC)[C@H]1OC,inactive,inactive,inactive,inactive,–,inactive,inactive,inactive,inactive,inactive,inactive,inactive,inactive,–,–,inactive,inactive,inactive,–
FC(F)(F)C(F)(F)C(F)(F)C(F)(F)C(F)(F)F,inactive,inactive,inactive,–,–,inactive,inactive,inactive,inactive,inactive,inactive,–,inactive,inactive,inactive,–,–,–,–
Cc1ccc2nc(-c3ccc(N)cc3)sc2c1S(=O)(=O)O,inactive,–,inactive,–,–,inactive,inactive,–,inactive,7.58 µM (active),–,inactive,inactive,26.9 µM (active),inactive,–,–,inactive,inactive
CCCCCCCCCC(=O)NO,inactive,inactive,inactive,inactive,inactive,inactive,inactive,inactive,inactive,inactive,inactive,inactive,inactive,–,inactive,–,–,–,–
CCc1cn([C@H]2C[C@H](O)[C@@H](CO)O2)c(=O)[nH]c1=O,inactive,inactive,inactive,–,inactive,inactive,–,inactive,–,–,–,inactive,inactive,inactive,inactive,–,–,–,–
CO[C@H]1C[C@H](O[C@H]2[C@H](C)[C@@H](O[C@@H]3O[C@H](C)C[C@H](N(C)C)[C@H]3O)[C@@H](C)C[C@]3(CO3)C(=O)[C@H](C)[C@@H](O)[C@@H](C)[C@@H](C)OC(=O)[C@@H]2C)O[C@@H](C)[C@@H]1O,inactive,inactive,inactive,–,inactive,inactive,inactive,inactive,inactive,inactive,inactive,inactive,inactive,inactive,inactive,–,–,–,–
CCOC(=O)Cc1ccc(-c2ccccc2)cc1,inactive,–,inactive,inactive,inactive,inactive,inactive,inactive,inactive,inactive,–,inactive,inactive,inactive,inactive,–,–,–,inactive
C=CCN1C(=O)C(CC(C)C)NC1=S (centres undefined),inactive,inactive,inactive,–,inactive,inactive,inactive,inactive,inactive,inactive,inactive,inactive,inactive,inactive,inactive,–,–,–,–
CCCC(CCC)C(=O)OC1C[C@H]2CC[C@@H](C1)[N+]2(C)C (some centres undefined),inactive,–,inactive,–,inactive,inactive,–,inactive,–,–,–,inactive,inactive,–,inactive,–,–,–,–
CC(C)[N+]1(C)[C@@H]2CC[C@H]1CC(OC(=O)C(CO)c1ccccc1)C2 (some centres undefined),inactive,–,inactive,inactive,–,inactive,inactive,inactive,inactive,26.6 µM (active) and inactive,inactive,inactive,–,–,inactive,–,–,–,–
N=C(N)c1ccc(/C=C/c2ccc(C(=N)N)cc2O)cc1,inactive,–,inactive,–,inactive,inactive,inactive,inactive,inactive,inactive,inactive,inactive,inactive,–,inactive,–,–,–,–
CC1CCCCN1CCCOC(=O)c1ccccc1 (centres undefined),inactive,–,inactive,inactive,inactive,inactive,–,inactive,–,–,–,inactive,inactive,–,inactive,–,–,–,–
NS(=O)(=O)c1cc(Cl)c(Cl)c(S(N)(=O)=O)c1,inactive,–,inactive,inactive,inactive,inactive,–,inactive,–,–,–,inactive,inactive,–,–,–,–,–,inactive
COc1cc2c(c(OC)c1OC)-c1c(cc3c(c1OC)OCO3)C[C@@H](C)[C@](C)(O)C2,inactive,–,inactive,–,inactive,inactive,–,inactive,–,–,–,–,inactive,–,inactive,–,–,–,inactive
